In PubChem BioAssay:
Calls of active or inactive are those of the source.

test system: XIP peptide (Xip251-270) binding; assay: small-molecule binders of XIP peptide, primary screen, biochemical, small-molecule microarray, fluorescence 635/667 nm, 0.1 µg/mL protein (AID 1182); settings: fluorescent protein binding, 635 nm, higher = more signal, called active from +8 up or from −8 down

Composite z-score, inactive:
COc1cc2c(cc1O)C(C1CC1)N(Cc1cccc(OC(F)(F)F)c1)CC2 (stereo not drawn) 0.676
C=CC[C@]1(C(=O)N2CCOCC2)COC(c2ccc(OCCCO)cc2)=N1 0.627
C=CC[C@]1(C(=O)N2CCCCC2)N=C(c2ccc(OCCCO)cc2)O[C@H]1c1ccccc1CN=[N+]=[N-] 0.541
COc1ccc(CCNC(=O)[C@@]2(Sc3ccc(C)cc3)CC(=O)N(Cc3ccccc3C(F)(F)F)[C@@H]2c2ccc(CO)cc2I)cc1 0.232
O=C1N(CCS(=O)(=O)c2ccccc2)c2ccccc2[C@H]2OC(c3ccc(OCCCO)cc3)=N[C@@]12Cc1ccccc1 3.13
CCCCC[C@H]1OC[C@@]23C=C(Br)[C@@H](CC12)[C@@]1(CO1)C3=O (stereo partly drawn) -0.311
COC(=O)[C@@]1(Cc2ccc(OC)cc2)[C@H]2c3cc(C(=O)N(C)C)n(Cc4ccc(OC(F)(F)F)cc4)c3C[C@H]2CN1C(=O)c1ccccc1 -0.202
CCC#CCN(Cc1ccccc1Br)[C@H](/C=C/C1CC1)[C@@H](O)Cc1ccccc1 -0.243
CC[C@@H]1O[Si](C(C)C)(C(C)C)c2c1cc(-c1cc(C)c(OC)c(C)c1)nc2-c1ccc(Oc2ccccc2)cc1 -0.162
CCCNC(=O)[C@@]1(C)c2ccccc2C(=O)N(c2ccc(C)cn2)[C@H]1c1ccc(CO)cc1 0.635
[N-]=[N+]=Nc1ccccc1[C@@H]1OC(c2ccc(OCCCO)cc2)=N[C@]1(Cc1ccccc1)C(=O)N1CCCCC1 3.82
COc1ccc([Si](C)(C)[C@@H]2[C@@H](CCO)O[C@]3(C(=O)N(Cc4ccccc4)c4ccc(N5C(=O)c6cccc7cccc5c67)cc43)[C@H]2C)cc1 0.533
COc1cccc(C)c1NC(=O)O[C@H]1[C@H](OC(=O)Nc2ccc3c(c2)OCO3)[C@@H](OC(=O)Nc2ccc3c(c2)OCO3)[C@@H](OC)O[C@@H]1CO 0.519
Cc1cc(C)c(C(O)C2C=CC3C(=O)N(c4ccccc4)C(=O)C3N2Nc2ccccc2F)c(C)c1 (stereo not drawn) -0.121
CCCC1(C(=O)OC)C=C2C(=C(C)C(=O)C2C)CN1 (stereo not drawn) -1.06
O=C(NCCN1CCOCC1)[C@@H]1c2ccccc2C(=O)N(Cc2ccccc2Cl)[C@H]1c1ccc(CO)cc1 -0.121
C=C(/C(=C/C[C@H](OC(C)=O)c1ccc(CO)o1)c1cnc2ccccc2c1)C(C)C 0.0103
CCOC(=O)C[C@H]1[C@H](OC(=O)Cc2ccc3c(c2)OCO3)[C@@H](NC(=O)c2ccc3ccccc3n2)c2cc(OCCCO)ccc2N1C(=O)c1ccc2ccccc2n1 -0.113
[N-]=[N+]=Nc1ccccc1C[C@]1(C(=O)NCCN2CCOCC2)COC(c2ccc(OCCCO)cc2)=N1 0.728
COc1ccc(CCNC(=O)[C@@H]2c3ccccc3C(=O)N(C3CCCCC3)[C@H]2c2ccc(CO)cc2)cc1 0.09
COCCOC(=O)N1C(=O)[C@@]2(c3ccccc31)[C@H](C(=O)NC[C@H](O)c1ccccc1)[C@H]1C(=O)O[C@H](c3ccccc3)[C@H](c3ccccc3)N1[C@@H]2c1ccc(O)cc1 0.26
COC(=O)[C@]1(CCS(=O)(=O)c2ccccc2)N=C(c2ccc(OCCCO)cc2)O[C@@H]1c1ccccc1N=[N+]=[N-] 1.48
CC(C)C(CO)N1C(=O)[C@@H]2C3C(=O)OCCC/C=C\[C@H]3OC23C=CCN(c2ccc4ccccc4c2)C(=O)[C@@H]13 (stereo partly drawn) 0.0076
CN1C2C=C(CCCO)C(C3C(=O)N(C(N)=O)C(=O)C32)C1C1CC1 (stereo not drawn) 0.379
NCCCCCNC(=O)[C@@H]1C[C@@H]2C(=O)N[C@@H](CCCCN)C(=O)N2[C@@H]1c1ccc(O)cc1 0.439
CCCCCC1=C2CNC(C)(C(=O)OC)C=C2C(C)C1=O (stereo not drawn) -0.22
COc1ccc(CCNC(=O)[C@@]2(c3ccc([N+](=O)[O-])cc3)CC(=O)N(C3CCCCC3)[C@@H]2c2ccc(CO)cc2)cc1 1.48
COCCOC(=O)N1C(=O)[C@@]2(c3cc(C#CCC(C(=O)OC)C(=O)OC)ccc31)[C@H](c1ccc(OCCO)cc1)N1[C@H](c3ccccc3)[C@H](c3ccccc3)OC(=O)[C@H]1[C@@H]2C(=O)N1CCc2cc(OC)c(OC)cc2C1 1.24
